PubChem BioAssay (NCI)
The panel holds about 79,000 compounds, 15% with a hit somewhere; the sample as a whole holds those more often. Values without a mark were called inactive. Calls of active or inactive are those of the source. Rule as the data show it: active = growth inhibition above about 70%; inactive = the rest.

Assay: NCI Yeast Anticancer Drug Screen. Data for the sgs1 strain (AID 173);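 also: 0% = growth of vehicle-only control cultures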
Conditions: S. cerevisiae sgs1 mutant, stronger effect = higher value
Procedure: Growth inhibition of yeast strains with defined genetic alterations is measured as a screen for potential anti-cancer activity. Selected strains with alterations in DNA damage repair or cell cycle control were exposed to compounds and growth inhibition was measured relative to vehicle treated controls. The strain used in this assay is sgs1

| SMILES | growth inhibition (at 1.2 µM) | growth inhibition (at 3.7 µM) | growth inhibition (at 11.0 µM) | growth inhibition (at 33.0 µM) | growth inhibition (at 100.0 µM) |
| --- | --- | --- | --- | --- | --- |
| c1ccc2c(c1)Cn1c-2nc2ccccc21 | -7% | -21% | -21% | 31% | 92% (active) |
| CCOc1ccc(C(=O)CCC(=O)O)c(C)c1 | 0% | -1% | 1% | 1% | 8% |
| CC(=O)c1cc2c(Cl)cc(Cl)cc2oc1=O | -31% | -40% | -29% | -15% | -42% |
| Cc1cc(C(C)(C)CC(C)(C)C)cc(O)c1O | 14% | 35% | 82% (active) | 92% (active) | 97% (active) |
| COC(=O)c1cccc(C)c1C(=O)c1c(C)cc(C)cc1C | 1% | 3% | 7% | 25% | 65% |
| CCOP1(=O)C=C(Sc2ccc([N+](=O)[O-])cc2[N+](=O)[O-])C(C)(C)O1 (stereo not given) | 3% | 6% | 13% | 37% | 84% (active) |
| COc1ccc(N)c2c1C(=O)c1ccccc1C2=O | -6% | -6% | 6% | 68% | 96% (active) |
| CC(=O)CC(=O)/C=C/c1cccs1 | -18% | -8% | 26% | 30% | 93% (active) |
